Assay results published in the supplement of paper PMC10498489.
The campaign covered roughly 2,300 compounds. About 330 (14%) showed activity. Only a sample is shown. Unmarked numbers belong to inactive results.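 How the source made its calls: active = median modified Z-score above 1.96; inactive = 1.96 or below.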

test system: HepG2 Srxn1-GFP reporter cells (+30 nM CDDO-Me); experiment: Srxn1-GFP intensity median modified Z-score relative to plate median; higher = stronger NRF2 / oxidative stress reporter activation, active = hit call of the paper; details: 10 µM; exposure time: 24h
Outline: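 Each value is the replicate median of a per-plate modified Z-score for GFP intensity in HepG2 Srxn1-GFP BAC reporter cells. The cells (20,000 per well, 96-well plates, three replicate plates) received compound at 10 μM together with an NRF2 activator at 30 nM for 24 h, in ≤0.1% DMSO. Cytoplasmic GFP was quantified per cell from confocal images of formaldehyde-fixed, Hoechst-stained cells, leaving out images with fewer than 100 cells, and scaling used 1.4826 × median absolute deviation.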

| Compound | Srxn1-GFP intensity median modified Z-score |
| --- | --- |
| Oc1ccc2ccccc2c1 [euspeclibcmpd1176] | 1.48 |
| CC(CCC(=O)O)[C@H]1CCC2C3CC[C@@H]4C[C@H](O)CC[C@]4(C)C3C[C@H](O)[C@@]21C (stereo partly drawn) [euspeclibcmpd2112] | -0.195 |
| CCN(CC)CCNC(=O)c1cc(Br)c(N)cc1OC [euspeclibcmpd1122] | 0 |
| COC(=O)N=c1[nH]c2ccc(Sc3ccccc3)cc2[nH]1 [euspeclibcmpd371] | 2.82 (active) |
| CN1CCN(C(c2ccccc2)c2ccccc2)CC1 [euspeclibcmpd77] | 0.846 |
| O=C(O)C1CSCN1 (stereo not drawn) [euspeclibcmpd1135] | -0.116 |
| CC1(C)C(=O)C2C[C@@]3(O)C4=CC(=O)O[C@@H](c5ccoc5)[C@]4(C)CCC3[C@](C)(C2=O)[C@H]1CC(=O)O (stereo partly drawn) [euspeclibcmpd1558] | -0.051 |
| COCCn1nc(C(=O)NC(C)c2cccc(Cl)c2)ccc1=O (stereo not drawn) | 1.38 |
| Cc1cc(C(C)(C)C)c(O)c(C(C)(C)C)c1 [euspeclibcmpd1001] | 14.5 (active) |
| Oc1cccc2[nH]ccc12 [euspeclibcmpd2031] | -0.358 |
| CC(C)=CCC=C(C)C=Cc1c(C)c(O)c2ccccc2c1O [euspeclibcmpd1484] | -0.304 |
| COC(=O)N=c1[nH]c2ccc(C(=O)c3ccc(F)cc3)cc2[nH]1 [euspeclibcmpd2318] | 8.09 (active) |
| COc1ccc(-c2coc3c4c(c(CC=C(C)C)c(OC)c3c2=O)OC(C)(C)C=C4)cc1OC [euspeclibcmpd2197] | -0.274 |
| CC(C)(Oc1ccc(Cl)cc1)C(=O)O [euspeclibcmpd1029] | -0.706 |
| Cc1ccsc1C=CC1=NCCCN1C [euspeclibcmpd638] | 0.449 |
| CC(=O)O[C@H]1CC[C@@]2(C)C(CC[C@]3(C)C2CC=C2C4CC(C)(C)CC[C@]4(C)CC[C@]23C)C1(C)C (stereo partly drawn) [euspeclibcmpd1641] | -0.192 |
| CCN(CC)C(=O)C(C#N)=Cc1cc(O)c(O)c([N+](=O)[O-])c1 [euspeclibcmpd861] | -0.942 |
| CNCCCN1c2ccccc2Sc2ccccc21 | 2.13 (active) |
| C[N+]1(C)C2CC[C@H]1C[C@@H](OC(=O)C(O)c1ccccc1)C2 (stereo partly drawn) [euspeclibcmpd149] | 0.332 |
| O=C(C=Cc1ccc(O)cc1)c1ccc(O)cc1O [euspeclibcmpd1984] | 13.1 (active) |
| O=C(c1ccccc1)c1ccc(Cl)cc1O | 1.14 |
| CNC(=O)CN1CCC(NC(=O)NCc2ccc(C)n2C)CC1 | 0.3 |
| O=C(CCBr)N1CCN(C(=O)CCBr)CC1 [euspeclibcmpd576] | 2.59 (active) |
| O=C(O)c1cc(=O)c2ccccc2o1 [euspeclibcmpd1112] | -0.193 |

| Compound | Srxn1-GFP intensity median modified Z-score |
| --- | --- |
| C/C=C/CC(C)C(O)C1C(=O)NC(CC)C(=O)N(C)CC(=O)N(C)C(CC(C)C)C(=O)NC(C(C)C)C(=O)N(C)C(CC(C)C)C(=O)NC(C)C(=O)NC(C)C(=O)N(C)C(CC(C)C)C(=O)N(C)C(CC(C)C)C(=O)N(C)C(C(C)C)C(=O)N1C (stereo not drawn) [euspeclibcmpd445] | 8.19 (active) |
| CCN(CC)CCOc1ccc2c(c1)C(=O)c1cc(OCCN(CC)CC)ccc1-2 [euspeclibcmpd940] | 5.93 (active) |
| CCCCC(CC)CN1CN(CC(CC)CCCC)CC(C)(N)C1 (stereo not drawn) [euspeclibcmpd1036] | 14.2 (active) |
| CCN(CC)CCOCCOC(=O)C1(c2ccccc2)CCCC1 [euspeclibcmpd389] | -0.0174 |
| C=C[C@](C)(O)CCC=C(C)C [euspeclibcmpd1465] | -0.00229 |
| CCCCCCOc1ccccc1C(N)=O [euspeclibcmpd1139] | 0.59 |
| CNCc1ccccc1 [euspeclibcmpd1631] | -0.463 |
| OCc1cc(O)c2c(O)c3c(O[C@@H]4O[C@H](CO)[C@@H](O)[C@H](O)[C@H]4O)cccc3c(O[C@@H]3O[C@H](CO)[C@@H](O)[C@H](O)[C@H]3O)c2c1 [euspeclibcmpd932] | 0.277 |
| C[C@@H]1O[C@@H](O[C@H]2[C@@H](Oc3cc(O)c4c(c3)O[C@H](c3ccc(O)cc3)CC4=O)O[C@H](CO)[C@@H](O)[C@@H]2O)[C@H](O)[C@H](O)[C@H]1O [euspeclibcmpd1504] | -0.249 |
| CN(C)CC(=O)OCC(=O)C(O)C(O)C(O)C(O)O (stereo not drawn) [euspeclibcmpd2264] | -0.422 |
| CCC1OC(=O)C(C)C(=O)C(C)[C@@H](OC2O[C@H](C)C[C@H](N(C)C)[C@H]2O)[C@](C)(OC)CC(C)C(=O)C(C)[C@@H]2N(CCCCn3cnc(-c4cccnc4)c3)C(=O)O[C@]12C (stereo partly drawn) [euspeclibcmpd733] | -0.17 |
| COc1cc(OC)c2c(=O)c(O)c(-c3ccc(OC)c(OC)c3)oc2c1 [euspeclibcmpd2117] | -0.572 |
| CCc1c(C)cn(C(=O)NCCc2ccc(S(=O)(=O)NC(=O)N[C@H]3CC[C@H](C)CC3)cc2)c1O [euspeclibcmpd697] | -0.793 |
| CC(=O)Nc1cc2ccccc2oc1=O [euspeclibcmpd1797] | 0.241 |
| C=c1cc(O)c2c(O)c3c(O)c(=C)cc(O)c3c(O)c2c1O [euspeclibcmpd2077] | -0.258 |
| C[C@@H]1CC2C3CC(F)=C4CC(=O)C=C[C@]4(C)[C@@]3(F)[C@@H](O)C[C@]2(C)[C@@]1(O)C(=O)COC(=O)C(C)(C)C (stereo partly drawn) [euspeclibcmpd128] | -0.646 |
| N#CCOC(=O)c1cc(-c2ccccc2)nc2ccccc12 | 1.25 |
| Cc1c(NC(=O)c2ccsc2)c(=O)n(-c2ccccc2)n1C | 0.403 |
| CC[C@@]1(O)CC(=O)c2c(cc3c(O)c4c(O)ccc(O)c4c(O)c3c2O)C1C(=O)OC (stereo partly drawn) [euspeclibcmpd1470] | 70.7 (active) |
| Nc1cc(-c2ccncc2)c[nH]c1=O [euspeclibcmpd524] | -0.435 |
| CC1(C)C2CCC1(CS(=O)(=O)O)C(=O)C2=Cc1ccc(C=C2C(=O)C3(CS(=O)(=O)O)CCC2C3(C)C)cc1 [euspeclibcmpd1829] | 1.49 |
| Cc1ccc2cccc(OC(=O)c3ccccc3)c2n1 | 1.25 |
| CC(C)N=c1nccc[nH]1 [euspeclibcmpd1194] | -0.779 |
| Cc1cc(O)c2c(O)c3c(O)cccc3cc2c1 [euspeclibcmpd2068] | 2.58 (active) |
